This is an account of results in publication PMC9911399, “Two distinct binding modes provide the RNA-binding protein RbFox with extraordinary sequence specificity”.

The labels stand for the following.
B1: AGUUGGC (DNA:RNA)
RNA: GGGAGACCGGAAUUCAGAUUGUCCAGUUGGCUUAAAUCCCGUCGUAGCCACCA
DNA 1: CAATCTGAATTCCGGTCTCCC
DNA 2: TGGTGGCTACGACGGGATT
B2: AAGCUUU (DNA:RNA)
RNA: B1 RNA with G26A, U27G, U28C, G29U, G30U, C31U
DNA 1: CAATCTGAATTCCGGTCTCCC
DNA 2: TGGTGGCTACGACGGGATT
B3: GACCGCU (DNA:RNA)
RNA: B1 RNA with A25G, G26A, U27C, U28C, G30C, C31U
DNA 1: CAATCTGAATTCCGGTCTCCC
DNA 2: TGGTGGCTACGACGGGATT
B4: GCCGCGG (DNA:RNA)
RNA: B1 RNA with A25G, G26C, U27C, U28G, G29C, C31G
DNA 1: CAATCTGAATTCCGGTCTCCC
DNA 2: TGGTGGCTACGACGGGATT
B5: CCUACUC (DNA:RNA)
RNA: B1 RNA with A25C, G26C, U28A, G29C, G30U
DNA 1: CAATCTGAATTCCGGTCTCCC
DNA 2: TGGTGGCTACGACGGGATT
B6: GCGAACG (DNA:RNA)
RNA: GGGAGACCGGAAUUCAGAUUGUCCGCGAACGUUAAAUCCCGUCGUAGCCACCA
DNA 1: CAATCTGAATTCCGGTCTCCC
DNA 2: TGGTGGCTACGACGGGATT
B7: CGAUGUG (DNA:RNA)
RNA: B1 RNA with A25C, U27A, G30U, C31G
DNA 1: CAATCTGAATTCCGGTCTCCC
DNA 2: TGGTGGCTACGACGGGATT
B8: GCGACCG (DNA:RNA)
RNA: B6 RNA with A29C
DNA 1: CAATCTGAATTCCGGTCTCCC
DNA 2: TGGTGGCTACGACGGGATT
B9: GCGAUUG (DNA:RNA)
RNA: B6 RNA with A29U, C30U
DNA 1: CAATCTGAATTCCGGTCTCCC
DNA 2: TGGTGGCTACGACGGGATT
B10: GAACGUC (DNA:RNA)
RNA: B1 RNA with A25G, G26A, U27A, U28C, G30U
DNA 1: CAATCTGAATTCCGGTCTCCC
DNA 2: TGGTGGCTACGACGGGATT
B11: GCGAAUU (DNA:RNA)
RNA: B6 RNA with C30U, G31U
DNA 1: CAATCTGAATTCCGGTCTCCC
DNA 2: TGGTGGCTACGACGGGATT
B12: GCGAAUG (DNA:RNA)
RNA: B6 RNA with C30U
DNA 1: CAATCTGAATTCCGGTCTCCC
DNA 2: TGGTGGCTACGACGGGATT
B13: GCGAACC (DNA:RNA)
RNA: B6 RNA with G31C
DNA 1: CAATCTGAATTCCGGTCTCCC
DNA 2: TGGTGGCTACGACGGGATT
B14: GCGAAUC (DNA:RNA)
RNA: B6 RNA with C30U, G31C
DNA 1: CAATCTGAATTCCGGTCTCCC
DNA 2: TGGTGGCTACGACGGGATT
B15: GCGCGAA (DNA:RNA)
RNA: B6 RNA with A28C, A29G, C30A, G31A
DNA 1: CAATCTGAATTCCGGTCTCCC
DNA 2: TGGTGGCTACGACGGGATT
B16: GAAUGUG (DNA:RNA)
RNA: B1 RNA with A25G, G26A, U27A, G30U, C31G
DNA 1: CAATCTGAATTCCGGTCTCCC
DNA 2: TGGTGGCTACGACGGGATT
B17: GAUUGUG (DNA:RNA)
RNA: B1 RNA with A25G, G26A, G30U, C31G
DNA 1: CAATCTGAATTCCGGTCTCCC
DNA 2: TGGTGGCTACGACGGGATT
B18: GAUUAAU (DNA:RNA)
RNA: B1 RNA with A25G, G26A, G29A, G30A, C31U
DNA 1: CAATCTGAATTCCGGTCTCCC
DNA 2: TGGTGGCTACGACGGGATT
B19: UUGCUUC (DNA:RNA)
RNA: B1 RNA with A25U, G26U, U27G, U28C, G29U, G30U
DNA 1: CAATCTGAATTCCGGTCTCCC
DNA 2: TGGTGGCTACGACGGGATT
B20: AGAGUCA (DNA:RNA)
RNA: B1 RNA with U27A, U28G, G29U, G30C, C31A
DNA 1: CAATCTGAATTCCGGTCTCCC
DNA 2: TGGTGGCTACGACGGGATT

Changes are numbered by the printed parent chain; changes in the protein carry UniProt numbers. Whole data set: some 16,000 sequences, median “ka relative to ugcaugu” near 0.096, cut for the highest 2% near 0.35. The sample as a whole holds a higher share of the highest values than the screen did.

This assay deals with T1, RBFOX1 RRM RbFoxmut (Fox-RRM*) (Homo sapiens, UniProt Q9NWB1 109-208, R118D;E147R;N151S;E152T).
T1 sequence: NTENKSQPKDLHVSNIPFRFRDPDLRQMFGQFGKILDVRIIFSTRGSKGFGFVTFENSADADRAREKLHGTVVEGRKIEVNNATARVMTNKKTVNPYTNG
Briefly: EMSA; HiTS-Eq, 1 nM pool, 10 min; buffer printed only for the single-RNA assays: 10 mM Tris pH 7.5, 150 mM NaCl, 3.4 mM EDTA, 0.001% NP-40, 30 C. As to conditions: tags: His6 N-terminal (pET28a); label: 5' 32P. The method in brief: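 Purified RbFox RRM (wild type or mutant) was equilibrated for 10 min in 50 µL with 1 nM of a 5′-radiolabelled pool of RNA with 7 randomized nucleotides, its flanks annealed to DNA oligonucleotides, across increasing protein concentrations. Free RNA was separated by 8% native PAGE, excised, reverse-transcribed, PCR-barcoded and sequenced on an Illumina HiSeq 2500. Relative association constants came from read-count changes of each variant against the control reaction, normalised to the cognate motif.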
A general note: Mobility shift assays separate free from complexed probe on a gel.
For the molecule B1, the binding signal is 0.107 KA relative to UGCAUGU.

Regarding B2, the binding signal is 0.0764 KA relative to UGCAUGU.

Consider B3, for which the binding signal is 0.0966 KA relative to UGCAUGU.

In the case of B4, the binding signal is 0.0996 KA relative to UGCAUGU.

B5: the binding signal was 0.0423 KA relative to UGCAUGU.

Consider B6, for which the binding signal is 0.354 KA relative to UGCAUGU.

For B7, the binding signal is 0.151 KA relative to UGCAUGU.

As to B8, the binding signal was 0.111 KA relative to UGCAUGU.

For B9, the binding signal was 0.206 KA relative to UGCAUGU.

Regarding B10, the binding signal was 0.102 KA relative to UGCAUGU.

With B11, the binding signal is 0.113 KA relative to UGCAUGU.

Regarding B12, the binding signal is 1.44 KA relative to UGCAUGU.

As for B13, the binding signal is 0.0798 KA relative to UGCAUGU.

As for B14, the binding signal was 0.385 KA relative to UGCAUGU.

Turning to B15, the binding signal is 0.104 KA relative to UGCAUGU.

As for B16, the binding signal is 1.27 KA relative to UGCAUGU.

For the molecule B17, the binding signal was 0.249 KA relative to UGCAUGU.

Consider B18, for which the binding signal was 0.0998 KA relative to UGCAUGU.

For B19, the binding signal was 0.157 KA relative to UGCAUGU.

Regarding B20, the binding signal was 0.106 KA relative to UGCAUGU.
